Test results published in PubChem BioAssay.
Calls of active or inactive are those of the source.

Columns and labels:
[1] = target: Albumin (Bos taurus) (UniProt P02769); experiment: compounds binding labelled BSA control protein – biochemical, small-molecule microarray, Alexa647 label, 635/667 nm fluorescence, artefact control for SMM control protein annotation, profiling panel (AID 1118); settings: BSA-A647 binding, fluorescence 635 nm, higher = more signal;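 further: score merges 667 nm emission intensity and signal-to-noise per printed compound spot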
Chain of Albumin (Bos taurus) (P02769 whole entry, looked up): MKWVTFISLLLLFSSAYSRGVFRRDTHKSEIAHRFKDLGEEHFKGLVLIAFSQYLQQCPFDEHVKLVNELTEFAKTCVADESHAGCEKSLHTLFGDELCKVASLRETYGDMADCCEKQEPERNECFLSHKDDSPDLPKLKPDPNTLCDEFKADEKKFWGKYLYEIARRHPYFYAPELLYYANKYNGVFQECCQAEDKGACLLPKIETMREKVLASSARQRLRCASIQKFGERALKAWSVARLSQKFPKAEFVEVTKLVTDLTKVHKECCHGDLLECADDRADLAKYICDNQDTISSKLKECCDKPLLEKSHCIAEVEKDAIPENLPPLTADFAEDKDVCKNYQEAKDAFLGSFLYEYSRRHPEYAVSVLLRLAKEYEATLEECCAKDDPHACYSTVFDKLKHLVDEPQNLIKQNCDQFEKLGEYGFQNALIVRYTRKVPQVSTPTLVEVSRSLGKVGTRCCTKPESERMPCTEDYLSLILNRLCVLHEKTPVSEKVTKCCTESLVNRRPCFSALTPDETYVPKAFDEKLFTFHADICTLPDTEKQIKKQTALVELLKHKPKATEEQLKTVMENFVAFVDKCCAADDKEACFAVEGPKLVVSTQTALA

[2] = probe aXIP binding to arrayed compounds – biochemical, NeuroSMM set, 635/667 nm fluorescence, primary screen (AID 1119); settings: small-molecule microarray, higher = more signal, called active from +8 up or from −8 down;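 further: probe is the protein aXip251-270 applied at 1 µg/mL to compound-printed slides; binding of probe to printed compounds measured as 667 nm fluorescence plus signal to noise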
[3] = probe aNOTCH3 binding on compound microarray – biochemical, small-molecule microarray, 635/667 nm fluorescence, primary screen (AID 1120); settings: higher = more signal;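 further: probe is a biotin-tagged antibody raised against NOTCH3 rather than NOTCH3 protein; score merges spot fluorescence near 667 nm with spot signal to noise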
[4] = probe aNOTCH2 binding on compound microarray – biochemical, small-molecule microarray, 635/667 nm fluorescence, primary screen (AID 1121); settings: higher = more signal;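 further: score merges feature fluorescence read at 667 nm with its signal to noise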
[5] = target: Carbonic anhydrase 2 (Homo sapiens) (UniProt P00918); experiment: compounds binding carbonic anhydrase 2 – biochemical, small-molecule microarray, Alexa647-labelled CAII, profiling panel (AID 1122); settings: CAII-A647 binding fluorescence, higher = more signal
[6] = COS7 lysate on small-molecule microarray, probe aHis, 635 nm (AID 1123); settings: COS7 cell lysate, fluorescence, higher = more signal;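 further: z-score combines 667nm fluorescence intensity with signal-to-noise per printed compound spot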
[7] = probe aLAP1 signal on lysate-treated microarray – cell lysate, small-molecule microarray, COS7 lysate, primary screen (AID 1124); settings: probe aLAP1, fluorescence, higher = more signal;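 further: lysate comes from COS7 cells expressing LAP1 and is applied at 0.3 µg/mL; score merges spot fluorescence near 667 nm with signal-to-noise over triplicate slides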
[8] = tested on: Sam68 (KHDRBS1); experiment: compounds binding KHDRBS1 protein – biochemical, small-molecule microarray, 635 nm fluorescence, primary screen (AID 1125); settings: higher = more signal;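 further: score merges 667 nm channel intensity with signal to noise over triplicate slides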
[9] = tested on: Chordin-like protein 2 (CHRDL2); experiment: compounds binding chordin-like 2 – biochemical, small-molecule microarray, 635 nm fluorescence, primary screen (AID 1126); settings: fluorescence 635 nm, higher = more signal;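 further: printed compound slides probed with Chrdl2 protein at 4 µg/mL for 1 h at 4 C; score merges 667 nm emission intensity with signal to noise over three replicate slides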
[10] = target: Concanavalin-A (Canavalia ensiformis) (UniProt P02866); experiment: compounds binding concanavalin A lectin – biochemical, small-molecule microarray, Alexa647 label, 635 nm, artefact control for SMM control protein annotation, primary screen (AID 1127); settings: ConA-A647 binding fluorescence, higher = more signal;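 further: z combines 667 nm emission intensity with signal-to-noise across three replicate slides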
Chain of Concanavalin-A (Canavalia ensiformis) (P02866 whole entry, looked up): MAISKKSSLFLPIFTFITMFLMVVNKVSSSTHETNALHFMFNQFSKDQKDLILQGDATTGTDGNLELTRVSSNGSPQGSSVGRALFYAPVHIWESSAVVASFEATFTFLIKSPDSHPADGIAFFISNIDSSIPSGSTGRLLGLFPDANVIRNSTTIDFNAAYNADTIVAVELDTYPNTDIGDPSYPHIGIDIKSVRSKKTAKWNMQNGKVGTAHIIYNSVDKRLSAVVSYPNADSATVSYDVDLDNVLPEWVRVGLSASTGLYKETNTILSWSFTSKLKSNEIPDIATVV

[11] = compounds binding Alexa647 anti-His antibody – biochemical, small-molecule microarray, 635 nm fluorescence, artefact control for SMM control protein annotation, primary screen (AID 1128); settings: higher = more signal;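 further: score merges feature fluorescence with signal-to-noise for each printed compound spot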
[12] = tested on: Human papillomavirus type 1a E7 protein (residues 1-88); experiment: HPV1a E7 small-molecule binders, primary screen, biochemical, small-molecule microarray, residues 1-88, 635 nm (AID 1129); settings: small-molecule microarray binding, fluorescence 635 nm; higher = more signal
[13] = target: Focal adhesion kinase 1 (Homo sapiens) (UniProt Q05397); experiment: PTK2 protein binding on printed compound slides – biochemical, small-molecule microarray, 635/667 nm fluorescence, BSA, DTT, primary screen (AID 1130); settings: 635 nm fluorescence, higher = more signal;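 further: composite of spot emission at 667 nm and signal to noise over triplicate slides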
Chain of Focal adhesion kinase 1 (Homo sapiens) (Q05397 whole entry, looked up): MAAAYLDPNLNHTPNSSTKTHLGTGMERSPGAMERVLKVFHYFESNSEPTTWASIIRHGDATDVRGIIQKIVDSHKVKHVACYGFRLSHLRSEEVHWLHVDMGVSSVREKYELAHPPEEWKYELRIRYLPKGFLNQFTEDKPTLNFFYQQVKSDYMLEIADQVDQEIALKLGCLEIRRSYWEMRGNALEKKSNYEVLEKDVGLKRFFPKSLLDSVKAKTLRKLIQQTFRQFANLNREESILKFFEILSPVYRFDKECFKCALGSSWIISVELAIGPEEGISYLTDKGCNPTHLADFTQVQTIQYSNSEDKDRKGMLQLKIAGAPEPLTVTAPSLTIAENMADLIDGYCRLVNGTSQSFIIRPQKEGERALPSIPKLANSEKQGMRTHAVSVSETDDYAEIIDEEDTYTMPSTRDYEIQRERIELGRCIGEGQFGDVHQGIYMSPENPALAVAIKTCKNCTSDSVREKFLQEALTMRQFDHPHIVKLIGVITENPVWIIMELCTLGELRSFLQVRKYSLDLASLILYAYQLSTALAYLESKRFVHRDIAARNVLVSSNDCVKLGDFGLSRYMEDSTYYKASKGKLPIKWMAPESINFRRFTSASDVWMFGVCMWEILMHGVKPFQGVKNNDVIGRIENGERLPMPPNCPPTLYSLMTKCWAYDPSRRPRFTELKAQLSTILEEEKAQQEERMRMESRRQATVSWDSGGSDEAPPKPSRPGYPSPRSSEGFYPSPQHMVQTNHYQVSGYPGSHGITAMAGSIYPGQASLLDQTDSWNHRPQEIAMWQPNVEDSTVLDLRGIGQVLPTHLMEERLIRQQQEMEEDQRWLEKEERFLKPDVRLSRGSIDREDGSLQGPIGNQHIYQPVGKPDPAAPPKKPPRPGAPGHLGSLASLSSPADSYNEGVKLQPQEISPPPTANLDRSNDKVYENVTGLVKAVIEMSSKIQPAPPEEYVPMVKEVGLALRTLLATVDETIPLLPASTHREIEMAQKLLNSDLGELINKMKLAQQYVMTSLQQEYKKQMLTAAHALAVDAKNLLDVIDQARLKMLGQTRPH

[14] = tested on: Fibrinogen (Alexa647-labelled); experiment: Alexa647-fibrinogen binding to printed small molecules – biochemical, small-molecule microarray, 635/667 nm fluorescence, artefact control for SMM control-protein annotation, profiling panel (AID 1131); settings: fibrinogen-A647 binding fluorescence, higher = more signal;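 further: z-score merges 667 nm fluorescence with per-spot signal-to-noise over triplicate slides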
[15] = target: Follistatin (Homo sapiens) (UniProt P19883); experiment: FST protein binding to printed compounds – biochemical, small-molecule microarray, 635/667 nm fluorescence, primary screen (AID 1132); settings: 635 nm fluorescence, higher = more signal
Chain of Follistatin (Homo sapiens) (P19883 whole entry, looked up): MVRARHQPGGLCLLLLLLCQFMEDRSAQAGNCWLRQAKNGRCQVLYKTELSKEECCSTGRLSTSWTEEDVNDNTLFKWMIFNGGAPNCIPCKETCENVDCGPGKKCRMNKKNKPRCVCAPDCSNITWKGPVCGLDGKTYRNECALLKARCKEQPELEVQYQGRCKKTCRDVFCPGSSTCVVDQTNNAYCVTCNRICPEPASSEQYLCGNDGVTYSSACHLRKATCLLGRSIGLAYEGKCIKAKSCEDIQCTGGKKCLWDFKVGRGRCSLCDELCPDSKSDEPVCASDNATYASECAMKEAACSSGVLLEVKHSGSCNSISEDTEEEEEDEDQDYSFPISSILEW

[16] = target: Fibroblast growth factor 2 (Homo sapiens) (UniProt P09038); experiment: basic fibroblast growth factor binding to printed compounds – biochemical, small-molecule microarray, 635/667 nm fluorescence, primary screen (AID 1133); settings: FGF2, fluorescence 635/667, higher = more signal
Chain of Fibroblast growth factor 2 (Homo sapiens) (P09038 whole entry, looked up): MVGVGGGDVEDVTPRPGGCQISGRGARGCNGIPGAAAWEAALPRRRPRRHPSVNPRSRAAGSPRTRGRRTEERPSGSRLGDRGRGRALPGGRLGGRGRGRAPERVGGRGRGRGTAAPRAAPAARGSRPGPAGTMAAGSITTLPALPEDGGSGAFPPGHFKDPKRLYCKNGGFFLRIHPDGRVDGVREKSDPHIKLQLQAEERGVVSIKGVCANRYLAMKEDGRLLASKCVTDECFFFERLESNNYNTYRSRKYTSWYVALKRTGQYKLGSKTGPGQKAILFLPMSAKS

[17] = JC-1 mitochondrial potential readout, lung cancer cells – cell-based, A549, JC-1 fluorescence, basal, 24 h, 100 nL, profiling panel (AID 1138); settings: higher = more signal;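 further: A549 lung adenocarcinoma cells under basal conditions with no added stimulus; test concentration not given here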
[18] = tested on: Lefty1; experiment: Lefty1 protein binding to printed compounds – biochemical, small-molecule microarray, 635/667 nm fluorescence, primary screen (AID 1139); settings: fluorescence 635/667, higher = more signal
[19] = tested on: wheat germ agglutinin (Triticum aestivum), Alexa647-labelled; experiment: Alexa647-WGA lectin binding to printed small molecules – biochemical, small-molecule microarray, 635/667 nm fluorescence, artefact control for SMM control-protein annotation, profiling panel (AID 1140); settings: WGA-A647 binding, 635 nm fluorescence, higher = more signal;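 further: score merges 667 nm feature emission with signal to noise over triplicate slides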
[20] = target: Luciferin 4-monooxygenase (Photinus pyralis) (UniProt P08659); experiment: inhibition of purified Photinus pyralis luciferase – biochemical, luminescence, purified enzyme, 2006 set, primary screen (AID 1141); settings: purified firefly luciferase, SteadyGlo luminescence, 30 min; higher = more signal, called active from +8 up or from −8 down;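 further: cell-free assay with purified firefly luciferase at 100 ng per well in PBS; test concentration not given here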
Chain of Luciferin 4-monooxygenase (Photinus pyralis) (P08659 whole entry, looked up): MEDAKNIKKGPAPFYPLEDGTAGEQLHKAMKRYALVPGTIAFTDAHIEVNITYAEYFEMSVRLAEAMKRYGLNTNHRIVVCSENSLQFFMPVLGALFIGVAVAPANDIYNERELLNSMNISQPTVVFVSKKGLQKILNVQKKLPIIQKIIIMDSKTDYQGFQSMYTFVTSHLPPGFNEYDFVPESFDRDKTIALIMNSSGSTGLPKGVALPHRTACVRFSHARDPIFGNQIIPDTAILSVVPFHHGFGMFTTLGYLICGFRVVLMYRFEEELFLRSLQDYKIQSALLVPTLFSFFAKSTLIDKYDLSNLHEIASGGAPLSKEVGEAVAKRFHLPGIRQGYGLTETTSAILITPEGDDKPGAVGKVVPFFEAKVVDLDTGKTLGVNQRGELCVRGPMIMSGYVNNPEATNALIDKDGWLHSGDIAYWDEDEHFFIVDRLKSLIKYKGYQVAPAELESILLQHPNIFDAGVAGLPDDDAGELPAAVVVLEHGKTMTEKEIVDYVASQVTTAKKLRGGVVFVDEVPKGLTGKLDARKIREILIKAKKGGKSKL

Row | SMILES | composite z-score [1] | composite Z-score [2] | composite z-score [3] | composite z-score [4] | composite z-score [5] | composite z-score [6] | composite z-score [7] | composite z-score [8] | composite z-score [9] | composite z-score [10] | composite z-score [11] | composite z-score [12] | composite z-score [13] | composite z-score [14] | composite z-score [15] | composite z-score [16] | z-score [17] | composite z-score [18] | composite z-score [19] | z-score [20]
1 | CC[C@@H](c1ccccc1)n1c(=O)n2n(c1=O)[C@H]1[C@H](O)[C@@H]3O[C@@H]3C(=NOCc3ccccc3)[C@H]1CC2 | 0.536 | -0.558 (inactive) | 0.0306 | -0.203 | 0.178 | 0.423 | -0.502 | 0.0843 | 0.283 | 0.966 | 0.274 | 0.0875 | -0.207 | 0.931 | 0.598 | 0.373 | -1.14 | 0.65 | 0.676 | 0.0145 (inactive)
2 | COC(=O)CC=C1c2ccccc2[C@H](OC)[C@H]1C | -0.8 | 0.272 (inactive) | 0.0026 | -0.0614 | -0.36 | -0.316 | -0.441 | -0.742 | 0.523 | -0.334 | -0.706 | -0.352 | -0.102 | -0.479 | -0.0211 | 0.621 | -0.612 | 0.338 | -0.488 | 0.469 (inactive)
3 | COC(=O)[C@H](C)NC(=O)CCC1CC(OC(=O)NCc2ccc3c(c2)OCO3)CC2(CCCC(COC(=O)NCCc3ccc(Cl)cc3)O2)O1 (stereo not given in full) | 0.293 | 0.0601 (inactive) | 0.0129 | -0.0974 | 0.0233 | 0.043 | -0.0478 | 0.422 | 1.26 | -0.455 | 1.22 | 0.377 | 0.142 | 0.275 | 0.758 | 0.742 | -0.928 | 0.398 | 0.268 | 0.839 (inactive)
4 | O=C1C=C[C@@H](O)[C@@H]2[C@@H]3C(=O)N(c4cccc(Oc5ccccc5)c4)C(=O)[C@@H]3CC[C@@H]12 | 0.0329 | -0.554 (inactive) | -0.132 | -0.176 | -0.0169 | -0.55 | -0.239 | 0.184 | 0.417 | 0.19 | 0.959 | 0.548 | -0.183 | -0.127 | 0.464 | -0.196 | -0.774 | 0.478 | 0.228 | -0.57 (inactive)
5 | CO[C@@H]1[C@H](O)CO[C@H]1C=Cc1ccccc1 | 0.24 | -0.173 (inactive) | -0.127 | -0.0956 | 0.405 | 0.402 | 0.388 | 0.243 | 0.144 | 0.17 | 0.286 | 0.219 | 0.0086 | 0.543 | 0.251 | 0.273 | -0.75 | 0.28 | -0.07 | -0.339 (inactive)
6 | CCOC(=O)[C@H](CC(C)C)NC(=O)CCC1CC(OC(=O)NCc2ccc3c(c2)OCO3)CC2(CCCC(COC(=O)NCCOC)O2)O1 (stereo not given in full) | -0.398 | -0.0756 (inactive) | 0.0208 | -0.166 | 0.152 | 0.57 | 0.0898 | 0.911 | 0.293 | 0.858 | 0.418 | 0.758 | -0.379 | 0.942 | 0.589 | 0.725 | -0.119 | 0.847 | 0.609 | 0.713 (inactive)
7 | C=CC[C@@H]1C=C[C@H](ON=C2C[C@@H](O)[C@@H](O)[C@@H]3[C@@H]4C(=O)N(CC)C(=O)[C@@H]4CC[C@@H]23)[C@@H](CO)O1 | -0.873 | -0.116 (inactive) | -0.16 | -0.237 | 0.452 | 0.429 | -0.289 | -0.444 | -0.0673 | -1.18 | -2.3 | -1.1 | 0.382 | -1.15 | -0.707 | 0.119 | -0.992 | 0.158 | -1.41 | 1.3 (inactive)
8 | CC(CCN1CCCc2nc(C)c(C)cc21)=NO[C@@H](C)c1cn([C@H](CO)Cc2ccccc2)nn1 | -0.139 | 0.344 (inactive) | 0.184 | -0.0282 | 0.074 | 0.531 | -0.0771 | 0.477 | 0.801 | 0.497 | 0.14 | 0.0974 | 0.338 | 0.279 | 0.764 | 0.957 | -0.088 | 0.671 | 0.152 | -0.224 (inactive)
9 | CO[C@@H](C1CCCCC1)[C@@H](C)[C@H](OCc1cccc(Br)c1)[C@@H](C)CO | -0.0658 | -0.188 (inactive) | -0.207 | -0.209 | -0.17 | -0.111 | -0.0972 | -0.0221 | 0.908 | -0.153 | -0.833 | -0.0434 | -0.299 | -0.106 | 0.265 | 0.286 | -0.72 | 0.407 | -0.181 | 0.158 (inactive)
10 | Cc1cc(C)c(-c2cc([C@H](C)ON=C[C@@H](C)[C@H](OCc3ccccc3)C(C)C)on2)c(C)c1 | -0.365 | 0.687 (inactive) | -0.061 | -0.185 | -0.206 | -0.244 | -0.637 | -0.686 | -0.11 | -0.412 | -0.781 | -1.04 | 0.0063 | -1.82 | -0.158 | 0.133 | 1.18 | 0.116 | 0.528 | 0.82 (inactive)
11 | O=C(NN=C1C[C@@H](O)[C@@H](O)[C@@H]2[C@@H]3C(=O)N(c4ccc(F)cc4F)C(=O)[C@@H]3CC[C@H]12)OCc1ccccc1 | 0.87 | -0.525 (inactive) | 0.11 | -0.0958 | 0.477 | 0.98 | -0.27 | 0.959 | 0.161 | 0.411 | 0.746 | 0.76 | 0.0097 | 0.501 | 0.28 | 0.0684 | -0.63 | 0.331 | 0.114 | 0.934 (inactive)
